Source: PubChem BioAssay (Tox21)
Results filed as inconclusive are left out. Calls of active or inactive are those of the source. Unless noted, calls come from the whole dose curve; as a rule, active = well fitted curve in the direction sought with a large enough effect in the repeat runs; inconclusive = weak or mixed curves; inactive = no such curve, though single readings can be large; an effect the other way counts as inactive or inconclusive.

Tests used:
[1] = qHTS assay to identify small molecule agonists of the vitamin D receptor (VDR) signaling pathway - cell viability counter screen (AID 743224); note: series mostly up to about 63 µM; nearly all actives have a fitted effect of over 50% in size
How it was run: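 VDR-bla cell line, quantitative HTS format; 16 h compound incubation (37C, 5% CO2); ATP-based CellTiter-Glo luminescence measured in the reporter assay wells.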

[2] = qHTS assay to identify small molecule antagonists of the vitamin D receptor (VDR) signaling pathway - cell viability counter screen (AID 743225); note: nearly all actives have a fitted effect of over 50% in size
How it was run: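 VDR-bla HEK 293T cells, 4 h pre-incubation at 37C, then compound plus 1-alpha,25-dihydroxyvitamin D3 (3 nM final) for 16 h. After the beta-lactamase FRET read, CellTiter-Glo was added to the same wells; luminescence after 30 min at room temperature.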

[3] = qHTS assay to identify small molecule agonists of the NFkB signaling pathway (AID 1159509; active = well fitted curve in the direction sought with a large enough effect in the signal ratio in the repeat runs, not every such curve was filed as active; the % refers to the signal ratio; note: series mostly up to about 61 µM)
How it was run: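 NFkB-bla ME-180 cells carry a beta-lactamase reporter under an NF-kB response element. They were plated overnight, then exposed to compounds for 5 h at 37 C. Read-out is LiveBLAzer FRET after 1.5 hr at room temperature (405 nm excitation; 460/530 nm emission).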

[4] = qHTS assay to identify small molecule agonists of the NFkB signaling pathway - cell viability counter screen (AID 1159515; calls by dose curve; note: series mostly up to about 61 µM; nearly all actives have a fitted effect of over 55% in size)
How it was run: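 Viability in NFkB-bla ME-180 cells was measured by CellTiter-Glo luminescence, 30 min room temperature, in wells already treated 5 hr with compounds and read for reporter FRET.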

[5] = qHTS assay to identify small molecule agonists of the endoplasmic reticulum stress response signaling pathway (AID 1159516; active = well fitted activation curve with a large enough effect in the signal ratio in the repeat runs, not every such curve was filed as active; the % refers to the signal ratio)
How it was run: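 ER stress element reporter (bla) in HeLa. 1,500 cells/well, overnight attachment; 5 hr compound; 2 hr RT substrate; dual-emission fluorescence.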

[6] = qHTS assay to identify small molecule antagonists of the retinoid-related orphan receptor gamma (ROR-gamma) signaling pathway - cell viability counter screen (AID 1159520); note: nearly all actives have a fitted effect of over 50% in size
How it was run: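 Cytotoxicity was read from cellular ATP (CellTiter-Glo luminescence) after 16 hr at 37 C with 1 uM doxycycline induction. The inducer was added 2 hr after compound transfer to Tet-on ROR gamma CHO cells.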

[7] = qHTS assay to identify small molecule agonists of the AP-1 signaling pathway - cell viability counter screen (AID 1159525; calls by dose curve; note: nearly all actives have a fitted effect of over 55% in size)
How it was run: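 Luminescent ATP readout (Cell Titer Glo, 30 min RT), normalised to DMSO and tetra n-octyl ammonium bromide controls. Cells were ME-180 AP-1-bla in 0.5% dialyzed FBS Opti-MEM, with a 5 h, 37 °C compound exposure.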

[8] = qHTS assay to identify small molecule agonists of the AP-1 signaling pathway (AID 1159526; calls by dose curve)
[9] = molecular target: Retinoic acid receptor RXR-alpha (Homo sapiens) (UniProt P19793); assay: qHTS assay to identify small molecule agonists of the RXR signaling pathway (AID 1159527; calls by dose curve; note: nearly all actives have a fitted effect of over 35% in size)
How it was run: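 GeneBLAzer RXR-alpha-UAS-bla HEK 293T cells in medium with 2% charcoal-stripped FBS, pre-incubated 5 hr at 37 C, then exposed to compounds 16 hr. Beta-lactamase reporter read by FRET substrate, 2 hr room temperature, 460/530 nm emission.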

[10] = qHTS assay to identify small molecule agonists of the RXR signaling pathway - cell viability counter screen (AID 1159529); note: series mostly up to about 77 µM; nearly all actives have a fitted effect of over 50% in size
How it was run: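 RXR-alpha-UAS-bla HEK 293T cells in medium with 2% charcoal-stripped FBS were preincubated 5 hr, then exposed to compounds for 16 hr at 37 C. Viability was read as CellTiter-Glo luminescence after 30 min at room temperature.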

[11] = qHTS assay to identify small molecule antagonists of the retinoid acid receptor (RAR) signaling pathway - cell viability counter screen (AID 1159551); note: nearly all actives have a fitted effect of over 35% in size
How it was run: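 Following overnight attachment, C3RL4 reporter cells received DMSO-dissolved compounds and then retinol (1 uM final). Six hours later at 37 C, ATP content was measured by CellTiter-Glo luminescence.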

[12] = qHTS assay to identify small molecule antagonists of the retinoic acid receptor (RAR) signaling pathway (AID 1159552; note: nearly all actives have a fitted effect of over 50% in size)
How it was run: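 RARE-luc C3RL4 cells; cpds + 1 uM (final) retinol, 6 hr, 37 C/5% CO2; luciferase reagent, 30 min RT, luminescence readout. Inhibitors of retinol-driven signal scored.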

[13] = qHTS assay to identify small molecule agonists of the retinoic acid receptor (RAR) signaling pathway (AID 1159553)
How it was run: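 Cell line C3RL4, RARE luciferase reporter. Treatment: compounds in DMSO, 6 hr, 37 C, 5% CO2, after overnight plating. Detection: luminescence, 30 min RT after reagent.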

[14] = molecular target: Nuclear receptor ROR-gamma (Homo sapiens) (UniProt P51449); assay: qHTS assay to identify small molecule antagonists of the retinoid-related orphan receptor gamma (ROR-gamma) signaling pathway (AID 1159521)
How it was run: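 Tet-on RORγ CHO cells carrying a ROR response element–luciferase reporter were pretreated with compounds for 2 h, then induced with 1 uM (final) doxycycline hyclate for 16 h at 37 C. Antagonism was read as decreased ONE-Glo luminescence.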

[15] = qHTS assay to identify small molecule agonists of the endoplasmic reticulum stress response signaling pathway - cell viability counter screen (AID 1159517; calls by dose curve)
How it was run: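 HeLa cells carrying an ESRE-driven beta-lactamase reporter receive compound for 5 hr at 37 C. Cell viability is then gauged with CellTiter-Glo by luminescence, 30 min at room temperature.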

[16] = qHTS assay to identify small molecule antagonists of the estrogen related receptor (ERR) signaling pathway - cell viability counter screen (AID 1224818);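 note: series mostly up to about 46 µM; viability measured after 17.5 h of compound exposure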
How it was run: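 Here, ERR cells are plated at 2,000 cells per well, allowed 6 h to attach, and treated with compounds in DMSO for 17.5 h at 37 C. CellTiter-Fluor is then added and fluorescence read after 30 min.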

[17] = qHTS assay to identify small molecule antagonists of the estrogen related receptor signaling pathway with the pleiotropic PPARgamma coactivator (PGC) cell viability counter screen (AID 1224822;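 note: series mostly up to about 46 µM; viability read after 17.5 h compound exposure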)
How it was run: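 qHTS format, DMSO compound stocks pin-transferred onto PGC/ERR cells 6 h after plating; 17.5 h exposure at 37 C, then CellTiter-Fluor fluorescence.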

[18] = qHTS assay to identify small molecule antagonists of the estrogen related receptor (ERR) signaling pathway (AID 1224819)
How it was run: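 LOPAC library screened for antagonism as reduced One-Glo luminescence in ERR reporter cells (2,000/well). Compounds were added after 6 h pre-incubation and left 18 h at 37C; reading followed a 30 min room-temperature reagent step.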

[19] = qHTS assay to identify small molecule agonists of the estrogen related receptor (ERR) signaling pathway (AID 1224820)
How it was run: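 ERR reporter cell line (from NTP), 2,000 cells/well, incubated 6 h before compound addition, then 18 h at 37 C. Luminescence measured 30 min after One-Glo reagent at room temperature.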

[20] = system: estrogen-related receptor alpha (ERRalpha) with PGC-1alpha coactivator, human; assay: qHTS assay to identify small molecule antagonists of the estrogen related receptor signaling pathway with the pleiotropic PPARgamma coactivator (PGC) (AID 1224821; calls by dose curve)
How it was run: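 PGC/ERR reporter cell line, plated 6 h before compound addition, then exposed 18 h at 37 °C. Luciferase activity read by luminescence 30 min after One-Glo addition; decrease indicates antagonism.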

Measured: Potency

Retinoic acid receptor RXR-alpha (Homo sapiens), sequence (P19793 whole entry, looked up): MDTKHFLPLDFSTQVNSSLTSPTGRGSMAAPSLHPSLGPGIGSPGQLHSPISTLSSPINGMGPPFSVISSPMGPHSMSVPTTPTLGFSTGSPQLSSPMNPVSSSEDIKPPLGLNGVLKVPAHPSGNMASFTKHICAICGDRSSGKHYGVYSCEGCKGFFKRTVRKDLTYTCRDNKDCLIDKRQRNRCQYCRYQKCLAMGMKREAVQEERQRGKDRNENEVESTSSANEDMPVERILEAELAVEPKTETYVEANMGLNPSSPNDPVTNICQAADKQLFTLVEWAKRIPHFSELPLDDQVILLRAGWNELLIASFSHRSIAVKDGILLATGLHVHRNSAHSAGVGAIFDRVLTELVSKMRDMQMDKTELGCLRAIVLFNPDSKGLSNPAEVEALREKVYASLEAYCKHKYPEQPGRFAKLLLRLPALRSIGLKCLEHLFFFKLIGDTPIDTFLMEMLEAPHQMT

C=CCS(=O)(=O)O
inactive: [1] | [2] | [3] | [4] | [5] | [6] | [7] | [8] | [9] | [10] | [11] | [12] | [13]

CO[Si](CCCOCC1CO1)(OC)OC (stereo not drawn)
inactive: [1] | [3] | [4] | [5] | [6] | [7] | [8] | [10] | [11] | [12] | [13]

NC(CSCC(=O)O)C(=O)O (stereo not drawn)
inactive: [1] | [3] | [4] | [5] | [6] | [14] | [7] | [8] | [9] | [10] | [11] | [12] | [13]

O=C[C@H](O)[C@@H](O)[C@H](O)[C@H](O)CO
inactive: [1] | [4] | [5] | [15] | [6] | [14] | [7] | [8] | [9] | [10] | [11]

NC(=O)c1ccc(N)cc1
inactive: [1] | [3] | [4] | [5] | [6] | [14] | [7] | [8] | [9] | [11] | [12] | [13]

CC(=O)OCC(=O)[C@@]1(O)CC[C@H]2[C@@H]3CCC4=CC(=O)CC[C@]4(C)[C@H]3C(=O)C[C@@]21C
inactive: [1] | [2] | [4] | [5] | [15] | [6] | [14] | [7] | [8] | [9] | [10] | [11] | [12] | [13] | [16] | [17]

c1ccc(CC2=NCCN2)cc1
inactive: [1] | [2] | [3] | [4] | [5] | [6] | [14] | [7] | [8] | [9] | [11] | [12] | [13]

Nc1cc(=O)[nH]c(N)n1
inactive: [1] | [2] | [3] | [4] | [5] | [6] | [7] | [8] | [9] | [11] | [12] | [13] | [16] | [17]

COc1ccc(CCN(C)CCCC(C#N)(c2cc(OC)c(OC)c(OC)c2)C(C)C)cc1OC (stereo not drawn)
inactive: [1] | [2] | [3] | [4] | [5] | [6] | [14] | [7] | [8] | [9] | [11] | [12] | [13] | [16] | [17]

Nc1c[n+](N2CCOCC2)no1
inactive: [1] | [2] | [3] | [4] | [5] | [6] | [14] | [7] | [8] | [9] | [10] | [11] | [12] | [13]

NS(=O)(=O)c1cc(C(=O)O)cc(N2CCCC2)c1Oc1ccccc1
inactive: [1] | [2] | [3] | [4] | [5] | [6] | [14] | [7] | [8] | [9] | [10] | [11] | [12] | [13]

CC(=O)Nc1c(I)cc(I)c(C(=O)O)c1I
inactive: [1] | [2] | [3] | [4] | [5] | [6] | [14] | [7] | [8] | [9] | [10] | [11] | [12]

CCn1nc(C(=O)O)c(=O)c2cc3c(cc21)OCO3
inactive: [1] | [2] | [3] | [4] | [5] | [6] | [14] | [7] | [8] | [9] | [10] | [11] | [12] | [16] | [18] | [19] | [20] | [17]

Nc1c2c(nc3ccccc13)CCCC2O (stereo not drawn)
inactive: [1] | [2] | [3] | [4] | [5] | [6] | [7] | [8] | [9] | [10] | [11] | [12] | [13] | [16] | [18] | [19] | [20] | [17]

O=C(O)c1ccccc1OP(=O)(O)O
inactive: [1] | [2] | [3] | [4] | [5] | [6] | [14] | [7] | [8] | [9] | [10] | [11] | [12] | [13]

CCN(CC)CCOCCOC(=O)C1(c2ccccc2)CCCC1
inactive: [1] | [2] | [3] | [4] | [5] | [6] | [14] | [7] | [8] | [9] | [11] | [12] | [16]

O=C1CCCCCCCCCCCN1
inactive: [1] | [2] | [3] | [4] | [5] | [6] | [14] | [7] | [8] | [9] | [10] | [11] | [12]

C=CCOCC(CC)(CO)COCC=C
inactive: [1] | [2] | [3] | [4] | [5] | [6] | [14] | [7] | [8] | [9] | [10] | [11] | [12]

CCC(=O)OC(C)c1ccccc1 (stereo not drawn)
inactive: [1] | [2] | [3] | [4] | [5] | [6] | [7] | [8] | [9] | [10] | [11] | [12] | [13]

N=C(N)c1ccc2cc(OC(=O)c3ccc(N=C(N)N)cc3)ccc2c1
inactive: [1] | [2] | [3] | [4] | [5] | [6] | [7] | [8] | [9] | [11] | [12] | [13]
